High-throughput results (PubChem BioAssay)
Beta cell apopt = beta cell apoptosis inhibition; INS-1E cytokine-induced death, ATP luminescence, 48 h; percent of positive-control rescue, neutral wells zero; protection from apoptosis, % (test concentration not listed); actives 0.8% (n = 300,000); AID 435005;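 active = Every replicate reaches about 75%, or at least half do and their mean reaches it too, limit read from the data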;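 note: 0% = cytokine-treated negative control wells and 100% = positive control rescue; higher means more ATP so stronger rescue from cytokine killing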
PP1 inh = counter-screen for PP5 inhibitors: inhibitors of human PP1-alpha. purified PP1alpha, OMFP fluorescence. AID 2235. actives 0.9% (n = 320,000). inhibition, % at 6.7 µM;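 active = inhibition above the mean inhibition of all tested compounds plus 3 SD, computed separately for each screening campaign, cut at about 15% in these data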
PP5 primary = blocks human protein phosphatase 5 activity. P53041. purified PP5c, OMFP substrate fluorescence. inhibition, % at 6.7 µM. actives 0.18% (n = 320,000);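 active = inhibition above the campaign's mean inhibition across all tested compounds plus 3 SD, cut at about 9.5% in these data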;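 note: 0% = DMSO only and 100% = 100 µM cantharidin control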
Target sequence (P53041 whole entry, looked up): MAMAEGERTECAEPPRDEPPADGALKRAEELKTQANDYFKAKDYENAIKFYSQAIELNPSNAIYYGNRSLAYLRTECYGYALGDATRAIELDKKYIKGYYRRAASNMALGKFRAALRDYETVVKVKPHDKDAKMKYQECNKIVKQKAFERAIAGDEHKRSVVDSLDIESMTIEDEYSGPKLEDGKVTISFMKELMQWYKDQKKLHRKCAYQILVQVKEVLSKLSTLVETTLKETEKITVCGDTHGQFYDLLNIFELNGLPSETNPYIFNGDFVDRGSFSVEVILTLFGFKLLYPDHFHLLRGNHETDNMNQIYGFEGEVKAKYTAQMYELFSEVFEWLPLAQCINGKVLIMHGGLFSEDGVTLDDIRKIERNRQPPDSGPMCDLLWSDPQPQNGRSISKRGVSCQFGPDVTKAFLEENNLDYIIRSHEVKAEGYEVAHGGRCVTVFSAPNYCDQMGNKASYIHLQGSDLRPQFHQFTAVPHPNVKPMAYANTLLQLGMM
Calb FLC = affects C. albicans growth with fluconazole. C. albicans CaCi-2 (fluconazole-resistant clinical isolate) + fluconazole, Alamar Blue growth, 48 h. growth inhibition, % (concentration not given with the values). actives 0.57% (n = 300,000). AID 1979;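 active = growth inhibition above about 58% in most replicates, limit read from the data, passing the limit was not always enough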;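 note: all wells also contain fluconazole at 8 µg/ml as a sub-toxic cotreatment; 0% = median of DMSO wells and 100% = median of geldanamycin control wells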
CSC inhib = cancer stem cell inhibition; cancer stem cell-like cells viability, luminescence; inhibition, % at 7.5 µM; actives 1.1% (n = 300,000); in the data active = inhibition above about 75%; tested in HMLE shEcad cells
Mdm2-MdmX inh = disrupts the human Mdm2-MdmX interaction | O15151+Q00987 | SaOS-2 split-luciferase Mdm2/MdmX complementation, luminescence | inhibition, % at 8 µM | actives 3% (n = 330,000);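 active = inhibition of at least 50% at 8 µM in the primary screen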
Mdm2 MdmX conf = confirmation of human Mdm2/MdmX interaction inhibitors | shares compounds with Mdm2-MdmX inh | Mdm2-MdmX binding, luminescent assay | inhibition, % at 8 µM | actives 55% (n = 10,000); in the data active = inhibition above about 40%
Full FLuc ctr = inhibits full-length luciferase, flagging false Mdm2/MdmX hits. shares compounds with Mdm2-MdmX inh. SaOS-2 full-length luciferase counterscreen, luminescence. inhibition, % at 8 µM. actives 77% (n = 6,200);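 active = mean inhibition at 8 µM reaching about 37%, which flags the compound as non-specific, limit read from the data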;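 note: p53-null SaOS-2 cells with luciferase driven by a doxycycline-inducible promoter; compound on cells about two nights before reading with doxycycline added after day one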
The depositor's hits bear a star; ? = inconclusive; / = not tested or not shown; + = active, no number. Hits are enriched below; roughly 4.9% of the tested compounds scored in any of these assays.

SMILES | Beta cell apopt | PP1 inh | PP5 primary | Calb FLC | CSC inhib | Mdm2-MdmX inh | Mdm2 MdmX conf | Full FLuc ctr
CC(=O)c1ccc(N2CCN(C(=O)C3CCN(S(=O)(=O)c4ccc5c(c4)CC(C)N5C(C)=O)CC3)CC2)cc1 (stereo not drawn) | 6 | -1 | 3 | -1 | -1 | 19 | / | /
COc1ccc(C2CC(c3ccccc3Cl)=NN2c2ccc(S(N)(=O)=O)cc2)cc1 (stereo not drawn) | / | / | / | / | / | 45 | / | /
CCN1/C(=C/c2ccc3cc(C)ccc3[n+]2CC)Sc2ccc3sccc3c21 | 140* | -1 | -1 | 101* | 49 | 101* | 87* | 17
O=C1CCC(C(=O)N2CCC(CO)(Cc3ccc(Cl)cc3)CC2)=NN1 | -13 | -2 | 1 | ? | -1 | 1 | / | /
Cc1ccc2nc(N(CCCN(C)C)C(=O)c3ccc4c(c3)CCCC4)sc2c1 | -1 | 6 | 2 | 2 | -6 | 51* | 23 | /
CCN(CCCNC(=O)CCn1c(=S)[nH]c2cc3c(cc2c1=O)OCO3)c1cccc(C)c1 | 10 | -5 | -1 | 18 | -10 | 57* | -17 | /
CN(Cc1ccccc1)C(=O)c1nn2cccnc2c1Cl | -7 | -7 | 6 | 4 | -18 | 15 | / | /
COc1ccc(-c2oc3ccccc3c(=O)c2OC(C)=O)cc1 | 3 | 1 | 1 | 45 | 27 | 73* | 83* | 51*
O=C(NNC(=O)c1nn(-c2ccc(F)cc2)ccc1=O)c1ccccc1Cl | 0 | -2 | -2 | -2 | 12 | -2 | / | /
COc1cc(/C=N/NC(=O)c2cc(-c3cccc(OC(C)C)c3)nc3ccccc23)ccc1O | 6 | 1 | 4 | 23 | 32 | 88* | 59* | 57*
CCOC(=O)C(C(=O)OCC)C(C(=O)OCC)N1CCOCC1 (stereo not drawn) | / | 2 | 1 | -8 | 35 | 100* | -16 | /
O=C(NC(Nc1cc(C(F)(F)F)ccc1Cl)C(=O)c1ccccc1)c1ccccc1 (stereo not drawn) | 13 | 2 | 4 | -7 | 13 | 52* | 8 | /
Cc1cc(=O)oc2cc(OCC(=O)Nc3ccc(CN4CCOCC4)cc3)c(Cl)cc12 | 1 | -2 | -1 | 0 | -4 | 8 | / | /
COC(=O)c1cc(=O)n(-c2ccccc2)c(=Nc2ccccc2)s1 | -2 | 2 | -1 | -8 | 46 | 14 | / | /
COc1ccc(/C=C/C(=O)c2cc3c(cc2N)OCO3)cc1 | 0 | -1 | 3 | 35 | 19 | -58 | / | /
CN1CCN(c2ccccc2NC(=O)c2cc3c(s2)-c2ccccc2OC3)CC1 | 4 | 7 | 3 | -9 | 42 | 57* | 52* | 63*
CCN(CC)C(=O)CSc1nc2cc3c(cc2c(=O)n1Cc1ccc(OC)cc1)OCO3 | -4 | 2 | 2 | ? | -1 | -17 | / | /
CCSc1nnc(NC(=O)c2nc(S(=O)(=O)Cc3ccc(F)cc3)ncc2Cl)s1 | -29 | 1 | -1 | 3 | 103* | 69* | 26 | /
Oc1ccc2ccccc2c1C=NCc1cn2ccsc2n1 | -8 | 1 | 1 | -7 | -9 | 51* | 4 | /
O=C(CN1CCCC1)Nc1ccc(-c2nc3cc(NC(=O)CN4CCCC4)ccc3o2)cc1 | 10 | -1 | 2 | ? | 20 | 92* | 64* | 52*
CN(C)C(=O)N1CCN(C(=O)c2ccccc2Sc2ccccc2C#N)CC1 | 10 | -1 | -1 | -17 | 4 | 53* | -7 | /
C=CCNC(=S)N/N=C/c1ccc(-c2cc(Cl)ccc2Cl)o1 | 6 | -2 | 0 | -3 | 5 | 68* | 11 | /
CCCCCC(=O)Nc1cccc2ccccc12 | 5 | -6 | 3 | 1 | 7 | -1 | / | /
COC(=O)C1=C(C)NC(C)=C(C(=O)OCC2CCCO2)C1c1cccc(Br)c1 (stereo not drawn) | -1 | 1 | 2 | -7 | 10 | 12 | / | /
O=C(Nc1oc2ccccc2c(=O)c1-c1ccc(Br)cc1)c1ccco1 | / | 0 | 1 | 4 | 8 | 9 | / | /
SMILES | Beta cell apopt | PP1 inh | PP5 primary | Calb FLC | CSC inhib | Mdm2-MdmX inh | Mdm2 MdmX conf | Full FLuc ctr
Oc1[nH]c2ccccc2c1N=NC(=S)N1CCOCC1 | 83* | 2 | -2 | -10 | 35 | 97* | 88* | 21
Cc1nnc(SCC(=O)Nc2ccccc2F)n1-c1ccc(F)cc1 | 2 | 1 | 0 | -4 | 5 | 9 | / | /
CCCSc1nnc(NC(=O)Nc2ccc(F)cc2)s1 | 47 | 3 | 4 | -8 | 38 | 95* | 85* | 28
COc1ccc(-c2c3c(nc4sc5c(=O)[nH]c(C)nc5c24)CCC3)cc1 | 28 | 2 | 4 | 8 | -1 | 67* | 12 | /
O=[N+]([O-])c1ccc(COc2ccc(-c3[nH]ncc3-c3ccc(Cl)cc3)c(O)c2)cc1 | 17 | 3 | 7 | -3 | 82* | 82* | 51* | 43*
Cc1ccc(S(=O)(=O)c2cc3ccccc3oc2=O)cc1 | -14 | -5 | 3 | ? | 2 | -6 | / | /
CCOc1ccccc1NC(=O)NNC(=O)c1ccc2ccccc2c1 | 2 | -3 | 1 | 5 | / | 60* | 50* | 83*
Cc1ccc(-c2nnn(C/C(N)=N/O)n2)cc1 | -5 | -2 | 0 | 1 | 5 | -19 | / | /
Cc1nc2ccccc2c(=O)n1NC(=O)CCC(=O)O | -13 | -2 | 1 | -7 | / | -31 | / | /
COc1ccc(C(N)=O)c(OCC(=O)Nc2cc(C)on2)c1 | -5 | 2 | 4 | / | 7 | 0 | / | /
Cc1cc2c(cc1C)CSC(c1c(O)ccc3ccccc13)SC2 | 7 | -1 | 8 | 61 | 112* | 75* | 37 | 57*
CCC(=O)N1CCc2cc(S(=O)(=O)N3CCN(c4cc(C)ccc4C)CC3)ccc21 | -2 | 0 | 2 | -3 | 5 | 20 | / | /
COC(=O)c1ccccc1NC(=O)c1ccccc1OC | 0 | -2 | 2 | 2 | -4 | 5 | / | /
